Source: PubChem BioAssay
BoNT A protease: BoNT A light chain protease inhibition | inhibition, % at 10 µM | multiplex microsphere protease substrate cleavage, flow cytometry | 360,000 tested, 0.17% active; note: plate controls were buffer without enzyme for full effect and enzyme alone for no effect
BoNT F protease: BoNT F light chain protease inhibition; Multiplex microsphere protease cleavage assay, flow cytometry; AID 588497; 360,000 tested, 0.22% active; inhibition, % at 10 µM; in the data active = inhibition above about 35%, passing the limit was not always enough; inconclusive = no clear call, values can overlap the other calls; note: plate controls were buffer without enzyme for full effect and enzyme alone for no effect
FBA Mtb inh: inhibitors of M. tuberculosis fructose-bisphosphate aldolase. inhibition, % at 1 µM. 360,000 tested, 2.3% active. purified M. tuberculosis FBA, fluorescence read-out. P9WQA3; in the data active = inhibition above about 27%;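 note: 0% = vehicle and 100% = reference inhibitor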
Target sequence (P9WQA3 whole entry, looked up): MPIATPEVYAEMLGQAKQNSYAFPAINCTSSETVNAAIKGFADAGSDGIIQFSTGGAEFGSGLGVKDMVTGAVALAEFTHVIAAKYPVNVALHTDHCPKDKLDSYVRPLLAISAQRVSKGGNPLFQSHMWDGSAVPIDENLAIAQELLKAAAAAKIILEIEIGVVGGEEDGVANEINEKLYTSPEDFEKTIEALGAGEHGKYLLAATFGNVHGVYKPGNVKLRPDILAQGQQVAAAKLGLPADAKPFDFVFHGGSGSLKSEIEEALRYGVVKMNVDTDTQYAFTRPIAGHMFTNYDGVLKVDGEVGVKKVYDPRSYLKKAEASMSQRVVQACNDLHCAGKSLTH
Anthrax LF inh2: inhibitors of Bacillus anthracis lethal factor protease; P15917; multiplex microsphere protease cleavage assay, LF; inhibition, % at 10 µM; 360,000 tested, 0.12% active; AID 588501; note: plate controls were buffer without enzyme for full effect and enzyme alone for no effect
GDH-TPI counter: GDH-TPI coupled enzyme inhibition counter-screen | 360,000 tested, 1.2% active | GDH-TPI coupled enzyme counterscreen, NADH absorbance | AID 588335 | inhibition, % at 4.8 µM; in the data active = inhibition above about 30%;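 note: 0% = DMSO wells and 100% = wells lacking the enzyme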
Autofluor counter: compound fluorescence in toxin protease inhibitor counterscreen; compound autofluorescence counterscreen, microsphere flow cytometry; hits give high values; fluorescence intensity (test concentration not listed); 360,000 tested, 3.1% active; AID 624483; in the data active = fluorescence intensity above about 16000; inconclusive = no clear call, values can overlap the other calls
An asterisk follows results filed as active; ? = inconclusive; . = no result shown; + = active, no number; ! = repeats disagree. Sampled rows, rich in hits. Any-hit rate of the full collection: about 6.7%. Cut-off read from the data, not from the text of the source, unless noted: active = inhibition above about 30%; inconclusive = no clear call, values can overlap the other calls; inactive = below that.

SMILES	BoNT A protease	BoNT F protease	FBA Mtb inh	Anthrax LF inh2	GDH-TPI counter	Autofluor counter
Cc1ccc(OCC(=O)N2CCN(c3nnc(-c4ccc(C)cc4)c4ccccc34)CC2)cc1	2	3	-8	-2	8	22360*
CCOC(=O)c1cc(-c2ccc(/C=C3/C(=O)NC(=O)C(C#N)=C3C)o2)ccc1Cl	3	6	2	2	35*	8868
COc1ccc(C2=NN(C(=S)Nc3ccccc3)C(c3ccccc3)C2)cc1 (stereo not drawn)	6	2	0	2	12	2072
COc1ccccc1NC(=O)CN(C)S(=O)(=O)c1cc(C)ccc1OC	0	2	-1	1	9	16552*
N#CC(=C(c1ccccc1)c1ccccc1)c1ccccc1	0	6	-2	-6	4	2866
COc1ccccc1CNC(=O)COc1ccccc1C(=O)c1cnn(-c2ccccc2)c1	0	-10	2	-4	2	9004
CCN(CC)C(=O)CSc1nnc(-c2ccco2)n1N	8	9	-3	-10	-12	17289*
CCCCn1nnnc1NCc1ccc(N2CCCC2)cc1	2	-59	-1	-13	10	1645
CCOc1ccc(-n2c(C)cc(/C=N/Nc3nc(C)cc(=O)[nH]3)c2C)cc1	-1	2	3	-6	36*	4992
COc1ccc(CN2CCCC(C(=O)c3ccc(Cl)cc3)C2)c(O)c1 (stereo not drawn)	5	35*	-2	4	-1	3167
CS(=O)(=O)N(CC(=O)NCC1CCCO1)c1ccc(Cl)c(Cl)c1 (stereo not drawn)	-1	-4	5	-2	0	8255
CCN(CC)c1ccc(C(=O)c2ccccc2C(=O)O)c(O)c1	?	-5	-6	-2	42*	23518*
COCc1c(C(=O)N(C)Cc2ccccc2N2CCCC2)oc2ccccc12	-2	6	0	?	2	?
COC1=C/C(=C/c2c(N)n3c(nc2=O)sc2cc(S(C)(=O)=O)ccc23)C=CC1=O	0	5	-5	0	52*	4962
CC(c1ccccc1)N1CNc2c(c(=O)n(C)c(=O)n2C)C1 (stereo not drawn)	0	-5	3	-1	-6	3160
O=C(Nc1ccc(Cl)c(C(F)(F)F)c1)C1CCCN(S(=O)(=O)c2cnc[nH]2)C1 (stereo not drawn)	-1	-4	0	-3	-5	20180*
O=C(CSc1nnc(-c2ccncc2)n1C1CC1)c1cccs1	0	-3	-2	-4	-2	3631
Cc1cc(O)c(C(C[N+](=O)[O-])c2ccc(Cl)cc2Cl)c(=O)o1 (stereo not drawn)	-7	-8	3	-4	6	17730*
CSc1nnc(-c2ccccc2N=Cc2c(C)[nH]n(-c3ccc4ccccc4c3)c2=O)c(=O)[nH]1	0	-6	-2	0	24	2602
CCc1[nH]c(=O)c(C#N)c2c1CSC(C)(C)C2	?	2	12	0	13	23170*
CC(C)CCC(CCN1CCCC1)c1ccc2c(c1)OCO2 (stereo not drawn)	0	-10	-1	-7	-5	6219
CCOc1ccc(OCCC(=O)OCC(=O)N2CCN(S(=O)(=O)c3ccc(C)cc3)CC2)cc1	0	2	-2	1	6	5144
Cn1c(SCc2ccc(C#N)cc2)nnc1-c1cccc(Cl)c1	-1	-2	-2	-3	8	16948*
C=CCn1c(NCc2ccccc2)nc2ccccc21	1	3	-6	-7	8	6295
Cc1onc(-c2ccccc2)c1C(=O)N(C)CCc1ccccn1	0	2	-1	-1	-10	6075
SMILES	BoNT A protease	BoNT F protease	FBA Mtb inh	Anthrax LF inh2	GDH-TPI counter	Autofluor counter
C/C(=N\O)C1(C)N(O)C(C)(C)C(c2ccco2)=[N+]1[O-] (stereo not drawn)	1	8	-3	0	4	2645
Cc1noc(NS(=O)(=O)c2ccc(NC(=O)c3ccc(Br)o3)cc2)c1C	-2	-4	-1	-2	4	2545
COc1ccc(C=C2C(=O)NC(=S)NC2=O)cc1OC	0	10	-4	0	14	4067
Cc1nnc(SCCn2c(N3CC(C)CC(C)C3)nc3c2c(=O)[nH]c(=O)n3C)s1 (stereo not drawn)	-2	-5	-1	-1	10	23049*
CC1=CC(C)(C)N2C(=O)C3(SCC(=O)N3c3ccc(O)cc3)c3cc(C)cc1c32 (stereo not drawn)	3	3	-2	-4	-3	20630*
CCOC(=O)c1ccc(NC(=O)C23CCC(C)(C(=O)O2)C3(C)C)cc1 (stereo not drawn)	0	0	-1	-2	8	16270*
CCc1cc2c(=O)n(CCC(C)C)c(=S)[nH]c2s1	0	-3	-6	0	18	3816
Cc1occc1C(=O)N/N=C/c1c[nH]c2ccccc12	-1	-5	4	-8	23	22938*
COCCOC(=O)c1c(C)n(C)c2ccc(OC(=O)c3cccs3)cc12	-2	-5	-2	-2	13	16814*
COc1ccc(N(CC(=O)NCc2ccc(F)cc2)S(=O)(=O)c2c(C)noc2C)cc1	0	1	4	-1	14	5594
Cc1ccc([N+](=O)[O-])cc1NC(=O)CCCOc1ccccc1	0	-1	0	-3	2	16846*
COc1ccc(C(=O)N/C(=C\c2cccs2)c2nc3ccccc3[nH]2)cc1OC	1	0	4	-2	49*	10782
N#C/C(=C\c1ccc[nH]1)C(=O)NCC1CCCO1 (stereo not drawn)	-1	-9	1	-6	35*	6075
CC(=O)c1ccc(OC(=O)c2cccs2)cc1	-3	-7	2	-1	-3	24802*
Cc1cc(N2CCN(c3ccccc3)CC2)nc(NCc2ccccc2)n1	0	-4	-2	-5	13	3473
Cc1ccc(C)c(NC(=O)C2CC(Cl)=CCC2C(=O)O)c1 (stereo not drawn)	0	4	3	-3	7	7777
CN(Cc1ccccc1)C(=S)Nc1ccc(OC(F)F)cc1	-1	-6	0	-1	12	2741
Cc1cc(C)c(NC2=NS(=O)(=O)c3ccccc32)c(C)c1	?	1	-1	-3	-1	22474*
CCc1ccccc1NC(=O)C1CC(c2ccc(F)cc2)=NO1 (stereo not drawn)	-1	0	2	-2	3	4048
CC(=O)c1ccc(-c2cccc3nccn23)cc1	0	3	6	-2	24	3850
O=S(=O)(NCCCc1ccccc1)c1ccc(F)c(F)c1	-2	4	-1	-2	4	6638
CCCCCC(=O)N1CCN(CCN=CC2=C(O)CC(c3cccs3)CC2=O)CC1 (stereo not drawn)	0	-2	2	-3	3	19021*!
NC(=S)N/N=C/c1c[nH]c2ccccc12	0	-10	-1	-3	56*	4698
COC(=O)/C(C#N)=C/c1c(-c2ccccc2)nc2n1CCS2	-1	7	2	-15	13	6301
Cc1ccccc1NS(=O)(=O)c1cc(C(=O)NCc2ccco2)ccc1C	0	10	2	4	8	7208
COc1ccc(N(CC(=O)NC2CCCC2)C(=O)Cn2nnc(-c3ccc(C)cc3)n2)cc1	0	-7	0	3	6	8136
